Screens from PubChem BioAssay.
The list is not random: actives were taken first. Their share in the collection is about 2.2%.
BaF3 tox – parental Ba/F3 cell viability inhibition, counter-screen for JAK2V617F inhibitor project, murine pro-B, CellTiter-Glo luminescence; CellTiter-Glo ATP luminescence; inhibition, % at 5.6 µM; 220,000 compounds, 1.1% hits; AID 1486, 2009;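 active means inhibition above a per-campaign cutoff, the mean inhibition of all tested compounds plus 3 SD, cut at about 27% in these data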;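 further: 0% = DMSO wells and 100% = JAK Inhibitor I control wells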
IEC-6 cytotox – cytotoxicity in IEC-6 intestinal epithelial cells, primary screen, cytotoxicity control for KLF5 inhibitor project, cell-based, luminescence | 290,000 compounds, 0.78% hits | inhibition, % at 5 µM | AID 1825, 2009 | IEC-6 cytotoxicity, luminescence viability; in the data active means inhibition above about 22%;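 further: 0% = plate median of test compound wells and 100% = cytotoxic reference compound wells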
KLF5 inh – KLF5 expression inhibitors, primary screen, DLD-1 cells, luminescence | DLD-1 KLF5 promoter-luciferase reporter | inhibition, % at 5 µM | 290,000 compounds, 0.23% hits;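 active means inhibition above a per-plate limit of that plate's mean compound inhibition plus 3 SD, cut at about 60% in these data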;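 further: 0% = DMSO wells and 100% = LY294002 at 200 µM; higher means less KLF5 promoter-driven luciferase light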
APP transl inh – inhibitors of APP translation via 5'UTR reporter, primary screen, APP 5'UTR luciferase, SH-SY5Y cells; SH-SY5Y APP 5'UTR-luciferase reporter, luminescence; inhibition, % at 2 µM; 190,000 compounds, 0.82% hits; AID 1285, 2008;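 active means inhibition above a set limit, derived from the sample mean plus 3 SD, cut at about 45% in these data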
aSyn 5UTR inh – MLPCN primary screen, SNCA 5' untranslated region; alpha-synuclein 5'UTR reporter, inhibitor activity; AID 1813, 2009; inhibition, % (tested at 7.5 µM); 300,000 compounds, 0.82% hits; in the data active means inhibition above about 60%;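 further: H4 neuroglioblastoma cells stably carrying SNCA 5'UTR luciferase fusion; 0% = DMSO wells and 100% = positive control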
Ba/F3 V617F tox – reduced viability of JAK2V617F-dependent Ba/F3 cells, primary screen, JAK2V617F inhibitor project, cell-based, Ba/F3 EpoR-JAK2V617F, luminescence | ATP luminescence | inhibition, % at 5.6 µM | 220,000 compounds, 1.1% hits;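 active means inhibition above the campaign mean plus 3 SD over all tested compounds, cut at about 24% in these data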;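 further: cytokine-independent growth of Ba/F3 cells driven by EpoR plus mutant JAK2; 0% = DMSO-treated cells and 100% = JAK inhibitor I control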
Starred values were filed as active, the others as inactive; / = no result given.

SMILES	BaF3 tox	IEC-6 cytotox	KLF5 inh	APP transl inh	aSyn 5UTR inh	Ba/F3 V617F tox
FC(F)(F)c1ccccc1NC(=S)N/N=C1\CC2CC=CC12 (centres undefined)	11.1	0.2	-2.9	85.5*	/	4.4
COc1ccc(Br)cc1C(C[N+](=O)[O-])c1c(N)n(C)c(=O)n(C)c1=O (centres undefined)	36.2*	-1.7	-38.0	/	22.5	66.2*
COc1ccc(-c2cc(C3CCN(c4cc(Cl)nc(N)n4)CC3)[nH]n2)cc1	2.5	5.4	-17.1	-4.1	39.1	-4.7
COC(=O)c1ccc(OS(=O)(=O)N(C)C)cc1	35.6*	3.1	-26.6	-26.8	-87.8	-2.3
O=C(Oc1ccc2c(c1)OCO2)c1cc2c(s1)CCC2	3.2	-3.6	-14.1	55.5*	-16.8	2.1
COc1ccc(/C=N/n2cnc3c([nH]c4ccc(C)cc43)c2=O)cc1CN1CCCC1	5.8	6.2	-12.9	/	-16.6	3.6
C/C(=N\NC(=S)Nc1ccccc1C)c1ccc(O)cc1	4.6	4.1	-18.5	-26.7	5.5	-1.2
Cc1nc2ccc([N+](=O)[O-])cc2nc1C	2.0	13.9	-14.0	-4.5	-32.7	5.0
Cc1ccc(CNC(=O)c2ccc(OCC(C)C)cc2)n1C	/	1.9	-20.2	/	10.1	/
Cc1ccc2cc3c(N)c4c(C)ccc(C)c4nc3nc2c1	5.3	5.5	-1.6	56.1*	-76.9	4.8
COc1cccc(CNC(=O)CC2Sc3ccccc3NC2=O)c1 (centres undefined)	59.0*	0.5	-16.0	-11.8	-16.3	0.8
Cc1cc(NC(=O)c2cccs2)n(-c2nc3ccccc3[nH]2)n1	6.7	-9.3	-10.2	9.7	-2.9	-1.4
CCS(=O)(=O)N1CCCC(c2nc(-c3cccc(OC)c3)no2)C1 (centres undefined)	95.8*	4.7	-33.0	-24.9	-102.3	-2.9
O=C(N/N=C/c1ccc([N+](=O)[O-])o1)c1cc(-c2ccncc2)nc2ccccc12	3.6	-5.4	-0.7	-0.1	-66.7	-1.1
CN1/C(=C\C=N\NC(=O)c2ccccc2Br)C(C)(C)c2ccccc21	61.8*	5.6	-17.4	3.7	8.6	54.2*
CCN(CC)c1ccc(NC2=C(Cl)C(=O)c3ccccc3C2=O)cc1	-0.4	9.0	-62.6	95.5*	/	-2.5
CN1C2C=C3C(C#N)=C(N)C(C#N)(C#N)[C@H](c4c(F)cccc4F)[C@H]3C1CC2 (some centres undefined)	4.4	3.3	-8.6	47.1*	20.5	3.2
CCN(CC)CCCNc1oc(/C=C/c2ccccc2)nc1C#N	2.6	3.0	-28.7	/	-63.8	-3.8
Fc1ccc(C(CCNCc2ccccn2)c2ccc(Cl)cc2)cc1 (centres undefined)	/	0.4	-39.5	/	-4.0	/
Nc1[nH]n(-c2ccccc2)c(=O)c1N=Nc1ccc2c(c1)OCCO2	1.7	5.4	-124.9	-167.4	-24.8	-0.8
COc1ccc(-c2nc3ccccc3s2)cc1O	1.2	5.7	-63.9	-224.7	85.4*	-3.6
Cc1ccc(NC(=O)c2ccc([N+](=O)[O-])o2)cc1S(=O)(=O)N1CCOCC1	-7.9	14.4	-31.6	57.8*	-23.7	-0.8
Cc1ccccc1/C=N/NC(=O)Cn1nnc(N)n1	8.8	6.1	9.3	1.5	-21.0	1.4
COc1ccc2[nH]c(C)c(CCN(Cc3cccs3)C(=S)Nc3cccc(F)c3)c2c1	51.1*	-4.7	-29.3	-2.0	-18.2	44.9*
Cc1cc(C(=O)COc2cccnc2[N+](=O)[O-])c(C)n1Cc1ccco1	8.4	-8.8	-26.9	5.0	14.2	1.9
SMILES	BaF3 tox	IEC-6 cytotox	KLF5 inh	APP transl inh	aSyn 5UTR inh	Ba/F3 V617F tox
Clc1ccc(-c2nc(-c3ccccn3)no2)cc1Cl	-1.2	1.7	-88.3	-117.2	34.3	-2.1
Cc1ccnc(NC(=O)c2sc3ccccc3c2Cl)c1	3.9	0.6	-121.9	-148.1	78.2*	-2.2
C=CCNC(=O)CSc1nnc(-c2ccc(S(=O)(=O)N3CCCC3)cc2)n1C	/	2.9	2.6	/	-2.0	/
COc1cccc(/C=N/NC(N)=S)c1OCc1ccccc1Cl	0.2	1.4	-22.8	20.4	22.7	3.3
CN(C(=O)CN1C(=O)C2C3CC(C(Br)C3Br)C2C1=O)C1CCCCC1 (centres undefined)	/	-3.6	-14.2	/	20.3	/
O=C1NC(=S)S/C1=C/c1ccc(N2CCOCC2)o1	7.0	-12.5	-54.6	12.8	-12.4	-1.4
